# PubChem BioAssay (Tox21)
# Results filed as inconclusive are left out. Unmarked numbers belong to inactive results. The call rests on the fitted dose curve; in most records, active means well fitted activation curve with a large enough effect in the signal ratio in the repeat runs (not every such curve was filed as active); inconclusive means weak or mixed curves; inactive means flat fitted curve, though single readings scatter; the % refers to the signal ratio.
# Test: qHTS assay to identify small molecule agonists of the hypoxia (HIF-1) signaling pathway (AID 1224846)
# Conditions: HRE-bla ME-180 cells, beta-lactamase ratio, 17 h; series mostly up to 76.8 µM; activation: at the top concentration
# Excerpt: U.S. Tox21 Program National Center for Advancing Translational Sciences [NCATS] NIH Chemical Genomics Center [NCGC] U.S. Environmental Protection Agency [EPA] National Institutes of Environmental Health Sciences [NIEHS] National Toxicology Program [NTP] U.S. Food and Drug Administration [FDA] Tox21 Assay Overview: Hypoxia-inducible factor-1 (HIF-1) is the major hypoxia-regulated transcription factor that controls cellular responses to low oxygen concentration. HIF-1 is composed of two subunits: hypoxia responsive HIF-1-alpha and constitutively expressed HIF-1-beta, which is also known as aryl hydrocarbon receptor nuclear translocator. During hypoxic conditions, HIF-1-alpha heterodimerizes with HIF-1-beta and translocates into the nucleus where the HIF-1 complex binds to the hypoxia-response element (HRE) and activates expression of target genes such as VEGF (vascular endothelial growth factor). The HIF-1 pathway is essential to normal growth and development, and is involved in the pathophysiology of cancer, inflammation, and ischemia. Using a beta-lactamase reporter-gene under control of the hypoxia response element, a cell-based assay [CellSensor(TM) HRE-bla ME-180 from Life Technologies, Carlsbad, CA] was used to measure hypoxia-induced signaling. Tox21 10K library compounds were measured for their ability to induce the reporter gene activity.
# Tox21 Assay Protocol Summary: HRE-bla ME-180 cells were dispensed at 2,000 cells per well in 6 uL of assay medium containing 0.5% dialyzed FBS into black wall/clear-bottom 1536-well plates using a Multidrop Combi (Thermo Scientific, Waltham, MA) dispenser. After the assay plates were incubated at 37C and 5% CO2 for 5 hrs, 23 nL of compounds dissolved in DMSO, positive controls or DMSO only was transferred to each well of the assay plate using a Pintool station (Kalypsys, San Diego, CA). The assay plates were incubated at 37C and 5% CO2 for 17 hrs. One uL of LiveBLAzerTM B/G FRET substrate (CCF4-AM) (Life Technologies) was added to each well using a Flying Reagent Dispenser (Aurora Discovery, San Diego, CA).
# On the % scale 0 is the no-effect control and ±100 the full control effect.
row,SMILES,activation
1,[As]#[In],-0.952%
2,[Cl][Sn]([Cl])([Cl])[Cl],0%
3,CNC(=O)Oc1ccccc1C1OCCO1,-0.596%
4,O=C(Oc1ccc(Br)cc1)N1CCN2CCC1CC2,-0.327%
5,O=C1CN2CCOC2(c2ccccc2Cl)c2cc(Cl)ccc2N1 (stereo not given),1.39% [at 35.5 µM]
6,COc1cc(OC)nc(Oc2cccc(Oc3nc(OC)cc(OC)n3)c2C(=O)O)n1,0.283%
7,CCCCN(CCCCO)N=O,0.417%
8,CCOC(=O)N(C)C(=O)CSP(=S)(OCC)OCC,0.364%
9,NC(=O)O,-2.24%
10,ClCC(Cl)Cl,-0.697%
11,CCOC(=O)/C=C(C)/C=C/C[C@@H](C)CCCC(C)C,0.596%
12,CC1=NNC(=O)N(/N=C/c2cccnc2)C1,-0.938%
13,N#CC(Cl)(Cl)Cl,-0.509%
14,COc1cc(OC)nc(NC(=O)NS(=O)(=O)c2ncccc2C(=O)N(C)C)n1,0.38%
15,Clc1ccccc1N1CCNCC1,0.903% [at 35.5 µM]
16,O=NN1CCCCC1,1.74%
17,CC1COC2(c3ccccc3Cl)c3cc(Cl)ccc3NC(=O)CN12 (stereo not given),-1.06% [at 35.5 µM]
18,CCOP(=O)(OCC)OP(=O)(OCC)OCC,-1.42%
19,C=CC1CC=CCC1 (stereo not given),-0.0486%
20,CCC#N,0.0202%

row,SMILES,activation
1,CC(C)[N+](=O)[O-],-0.473%
2,Cc1nnc2n1-c1sc(CCC(=O)N3CCOCC3)cc1C(c1ccccc1Cl)=NC2,-0.398% [at 35.5 µM]
3,CC(C1CC1)C(O)(Cn1cncn1)c1ccc(Cl)cc1 (stereo not given),-0.21%
4,CSc1ccc(C(=O)C(C)(C)N2CCOCC2)cc1,2.2%
5,ClC(Br)Br,-0.623%
6,CCOP(=S)(OCC)Oc1nc(Cl)n(C(C)C)n1,0.067%
7,O=C(N[C@H]1CN2CCC1CC2)c1cc2ccoc2cn1,-0.608%
8,CCN(CC)c1nc(C)cc(OP(=S)(OC)OC)n1,1.16%
9,CC1CN1P(=O)(N1CC1C)N1CC1C (stereo not given),0.17%
10,CCCCOC(=O)[C@@H](C)Oc1ccc(Oc2ccc(C#N)cc2F)cc1,-2%
11,CCc1cc2c(s1)-n1c(C)nnc1CN=C2c1ccccc1Cl,3.55% [at 35.5 µM]
12,CC(C)(C)NCC(O)c1cc(Cl)c(N)c(Cl)c1 (stereo not given),0.0896% [at 35.5 µM]
13,CC1=C(C(=O)O)N2C(=O)[C@@H](N)[C@H]2SC1,-0.576% [at 15.8 µM]
14,CNC(=O)Oc1cccc(C(C)C)c1,-0.113%
15,ClC(Cl)C(Cl)Cl,-0.0605%
16,O=C1OC(CCN2CCCCC2)OC1(c1ccccc1)c1ccccc1 (stereo not given),-0.23% [at 35.5 µM]
17,COP(N)(=S)Oc1ccccc1C(=O)OC(C)C (stereo not given),0.125%
18,CCCCc1c(C)nc(NCC)[nH]c1=O,-1.13%
19,O=C(Nc1ccccc1)N(Cc1ccc(Cl)cc1)C1CCCC1,2.26%
20,CCCSC(=O)N(CCC)CCC,-0.065%
